# Measured values reported in PubChem BioAssay (Tox21).
# A number with no mark means an inactive call. Entries that show only a call come without a potency. The source made the active and inactive calls. Calls come from the whole dose curve. Square brackets hold non-standard residues; d marks the D form. Peptide text beside a SMILES is read from it. pGlu = O=C1CC[C@@H](C(=O)O)N1
# Target: Muscarinic acetylcholine receptor M1 (Homo sapiens) (UniProt P11229)
# Test: Cholinergic receptor muscarinic 1 (CHRM1) small molecule agonists, cell-based qHTS assay (AID 1963589); note: nearly all actives have a fitted effect of over 35% in size
# Settings: CHRM1-CHO cells, agonist mode, calcium flux fluorescence; series mostly up to 76.8 µM
# From the text: National Center for Advancing Translational Sciences [NCATS]
# Division of Preclinical Innovation [DPI]
# U.S. Environmental Protection Agency [EPA]
# National Institutes of Environmental Health Sciences [NIEHS]
# National Toxicology Program [NTP]
# U.S. Food and Drug Administration [FDA]
# The CHRM1 is a muscarinic receptor. This receptor plays a crucial role in learning and memory processes and has long been identified as a promising therapeutic target for the improvement of cognitive decline in Alzheimer's disease (AD). The CHRM1-CHO cell line stably expressing human muscarinic acetylcholine receptor M1 (CHRM1) can be used for screening agonists and antagonists of interactions between CHRM1 and its ligands. The CHRM1-CHO Calcium Flux Assay is a homogeneous fluorescence-based assay for detecting the intracellular calcium level using FDSS kinetic plate reader system.
# CHRM1-CHO cells were dispensed at 1000 cells/3uL/well in 1536-well black-clear bottom plates using a Multidrop Dispenser. After the assay plates were incubated at a 37 C/5% CO2 incubator for 18 h, 3 uL of Dye Loading Buffer was transferred to the assay plate by a Flying Reagent Dispenser. The assay plates were incubated at 37 C for 1h. For agonist mode, 23 nL of compounds dissolved in DMSO, positive controls or DMSO only was transferred to the assay plate by a pin tool. […] Each test compound was measured at 15 concentrations in three independent runs.
# Muscarinic acetylcholine receptor M1 (Homo sapiens), sequence (P11229 whole entry, looked up): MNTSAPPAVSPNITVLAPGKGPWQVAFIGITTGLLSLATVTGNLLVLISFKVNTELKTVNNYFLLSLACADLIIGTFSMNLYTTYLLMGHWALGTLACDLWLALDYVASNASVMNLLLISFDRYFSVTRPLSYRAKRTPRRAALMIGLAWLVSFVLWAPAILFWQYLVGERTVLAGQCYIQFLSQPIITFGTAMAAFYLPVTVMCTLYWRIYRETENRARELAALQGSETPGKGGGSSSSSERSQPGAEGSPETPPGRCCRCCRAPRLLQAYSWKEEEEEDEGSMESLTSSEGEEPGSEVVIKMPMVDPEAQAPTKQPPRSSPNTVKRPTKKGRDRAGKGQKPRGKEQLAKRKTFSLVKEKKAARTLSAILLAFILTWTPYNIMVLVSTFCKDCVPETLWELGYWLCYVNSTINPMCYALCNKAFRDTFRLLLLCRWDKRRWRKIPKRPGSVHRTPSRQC
Compound,Potency,activation
COc1ccc2[nH]cc(CCN(C(C)C)C(C)C)c2c1,inactive,
CCOP(=O)(N=C1SCCS1)OCC,inactive,
Nc1ccccc1C(=O)OC/C=C/c1ccccc1,inactive,
COC(C)(C)CCC[C@H](C)C/C=C/C(C)=C/C(=O)OC(C)C,inactive,
CCCCn1cc[n+](C)c1 (tested in a mixture with another compound),inactive,
C#CCC1=C(C)C(OC(=O)C2C(C=C(C)C)C2(C)C)CC1=O (stereo not given),inactive,
O=CC(Br)(Br)Br,inactive,
CCC#N,inactive,
CC(C)OC(=O)C(O)(c1ccc(Cl)cc1)c1ccc(Cl)cc1,inactive,
CNCC(=O)c1ccc(O)c(O)c1,inactive,
CCOP(=S)(OCC)Oc1ncn(-c2ccccc2)n1,inactive,
Oc1cc(Cl)c(Cl)c(Cl)c1,inactive,
CNC(=O)O/N=C(\C)C(C)S(C)(=O)=O (stereo not given),inactive,
CC(=O)[O-].CC(=O)[O-].CC(=O)[O-].[Sb+3],,-0.154% [at 2.72 µM]
BrCC(Br)C1CCC(Br)C(Br)C1 (stereo not given),inactive,
Clc1ccc(-c2ccc(Cl)c(Cl)c2Cl)c(Cl)c1Cl,inactive,
ClC1=C(Cl)C2(Cl)C(CBr)CC1(Cl)C2(Cl)Cl (stereo not given),inactive,
CC(O)C#N (stereo not given),inactive,
CCc1cc(OC)c(C[C@H](C)N)cc1OC,inactive,
CC[C@H]1C[C@H]2[C@@H]3CCC4=CC(=O)CC[C@@H]4[C@H]3CC[C@]2(C)[C@H]1O,inactive,

Compound,Potency,activation
CCCN,inactive,
O=Cc1ccc2c(c1)OCO2,inactive,
CC(C)NCC(O)c1ccc(N)c(C#N)c1 (stereo not given),inactive,
COc1ncc(F)c2nc(S(=O)(=O)Nc3c(F)cccc3F)nn12,inactive,
C=CC(=C)C,inactive,
CCOC(=O)C(SP(=S)(OC)OC)c1ccccc1 (stereo not given),inactive,
O=C1CN2CCOC2(c2ccccc2Cl)c2cc(Cl)ccc2N1 (stereo not given),inactive,
Cc1cccc2sc3nncn3c12,inactive,
CCOC(=O)C1(c2ccccc2)CCN(CCc2ccc(N)cc2)CC1,inactive,
Nc1ccc2c(c1)Cc1ccccc1-2,inactive,
O=C(NC(O)C(Cl)(Cl)Cl)NC(O)C(Cl)(Cl)Cl (stereo not given),inactive,
CCOP(=S)(NC(C)C)Oc1ccccc1C(=O)OC(C)C (stereo not given),inactive,
COP(=O)(OC)O/C(=C/Cl)c1cc(Cl)c(Cl)cc1Cl,inactive,
CC(=O)c1cc(C(C)(C)C)cc2c1CCC2(C)C,inactive,
CCCC(Cn1cncn1)c1ccc(Cl)cc1Cl (stereo not given),inactive,
C#C[C@]1(O)CC[C@H]2[C@@H]3CCC4=CC(=O)CCC4=C3C=C[C@@]21CC,inactive,
CN1CCc2cc3c(cc2C1O)OCO3 (stereo not given),inactive,
C=CC(=O)OCCCCOC(=O)C=C,inactive,
CC(=O)/C=C/c1ccc2c(c1)OCO2,inactive,
CCNC(=O)[C@@H]1CCCN1C(=O)[C@H](CCCN=C(N)N)NC(=O)[C@H](CC(C)C)NC(=O)CNC(=O)[C@H](Cc1ccc(O)cc1)NC(=O)[C@H](CO)NC(=O)[C@H](Cc1c[nH]c2ccccc12)NC(=O)[C@H](Cc1cnc[nH]1)NC(=O)[C@@H]1CCC(=O)N1 ([pGlu]HWSYGLRP-NHEt),inactive,
